Source: ChEMBL document CHEMBL5724796, “Tm Shift (DSF) assay results for EUbOPEN Chemogenomics Library” (2024)
Residues, ends and D or L forms follow the SMILES beside them. *: point of attachment. Cbz = O=C(OCc1ccccc1)*; CH2Cl = ClC*; CH2F = FC*

What was measured:
Conditions in all cases: Compound concentration 20.0 uM
[1] = biological target: Tyrosine-protein kinase ABL1 (Homo sapiens) (UniProt P00519)
[2] = biological target: Bromodomain-containing protein 4 (Homo sapiens) (UniProt O60885)
[3] = biological target: Cyclin-dependent kinase 2 (Homo sapiens) (UniProt P24941)
[4] = biological target: Casein kinase I isoform delta (Homo sapiens) (UniProt P48730)
[5] = biological target: Glycogen synthase kinase-3 beta (Homo sapiens) (UniProt P49841)
[6] = biological target: Mitogen-activated protein kinase 1 (Homo sapiens) (UniProt P28482)
[7] = biological target: T1, Aurora kinase A (Homo sapiens) (UniProt O14965)
T1 sequence (whole entry): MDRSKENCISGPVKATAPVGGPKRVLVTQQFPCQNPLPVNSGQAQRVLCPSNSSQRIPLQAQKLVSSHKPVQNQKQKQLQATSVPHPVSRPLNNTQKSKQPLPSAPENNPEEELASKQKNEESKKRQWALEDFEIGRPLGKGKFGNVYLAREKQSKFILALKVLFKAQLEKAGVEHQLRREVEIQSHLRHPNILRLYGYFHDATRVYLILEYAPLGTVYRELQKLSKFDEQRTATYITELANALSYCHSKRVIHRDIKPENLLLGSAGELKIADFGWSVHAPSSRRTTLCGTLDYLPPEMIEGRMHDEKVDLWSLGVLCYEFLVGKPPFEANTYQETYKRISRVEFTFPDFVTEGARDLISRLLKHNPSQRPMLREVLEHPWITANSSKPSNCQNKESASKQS

[8] = biological target: T2, Transcription intermediary factor 1-alpha (Homo sapiens) (UniProt O15164)
T2 sequence (whole entry): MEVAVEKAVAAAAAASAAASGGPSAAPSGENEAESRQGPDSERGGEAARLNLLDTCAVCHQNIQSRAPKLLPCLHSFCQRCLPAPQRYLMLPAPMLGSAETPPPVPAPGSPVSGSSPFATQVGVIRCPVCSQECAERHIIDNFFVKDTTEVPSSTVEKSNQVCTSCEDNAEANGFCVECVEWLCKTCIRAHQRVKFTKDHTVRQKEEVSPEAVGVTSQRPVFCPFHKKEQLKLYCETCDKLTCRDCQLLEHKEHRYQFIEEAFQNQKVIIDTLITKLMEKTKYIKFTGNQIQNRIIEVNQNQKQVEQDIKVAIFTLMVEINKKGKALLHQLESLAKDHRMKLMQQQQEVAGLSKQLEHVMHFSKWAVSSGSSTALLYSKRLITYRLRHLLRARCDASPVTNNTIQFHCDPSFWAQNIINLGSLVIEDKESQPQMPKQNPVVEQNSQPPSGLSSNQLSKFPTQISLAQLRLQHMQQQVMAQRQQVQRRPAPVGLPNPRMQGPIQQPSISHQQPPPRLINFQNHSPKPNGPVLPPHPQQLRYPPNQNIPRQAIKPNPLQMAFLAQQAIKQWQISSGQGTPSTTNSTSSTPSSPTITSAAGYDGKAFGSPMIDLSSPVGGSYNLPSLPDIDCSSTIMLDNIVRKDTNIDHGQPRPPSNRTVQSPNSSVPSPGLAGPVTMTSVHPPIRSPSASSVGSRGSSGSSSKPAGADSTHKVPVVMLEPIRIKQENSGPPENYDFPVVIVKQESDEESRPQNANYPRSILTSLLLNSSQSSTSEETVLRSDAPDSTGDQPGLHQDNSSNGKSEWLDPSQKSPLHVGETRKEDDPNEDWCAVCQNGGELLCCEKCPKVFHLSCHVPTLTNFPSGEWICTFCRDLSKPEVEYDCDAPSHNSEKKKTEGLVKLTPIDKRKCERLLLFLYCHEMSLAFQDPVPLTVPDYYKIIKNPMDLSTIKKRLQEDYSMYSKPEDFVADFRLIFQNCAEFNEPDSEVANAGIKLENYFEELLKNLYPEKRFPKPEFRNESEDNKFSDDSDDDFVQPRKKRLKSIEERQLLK

Chain of Mitogen-activated protein kinase 1 (Homo sapiens) (P28482 whole entry): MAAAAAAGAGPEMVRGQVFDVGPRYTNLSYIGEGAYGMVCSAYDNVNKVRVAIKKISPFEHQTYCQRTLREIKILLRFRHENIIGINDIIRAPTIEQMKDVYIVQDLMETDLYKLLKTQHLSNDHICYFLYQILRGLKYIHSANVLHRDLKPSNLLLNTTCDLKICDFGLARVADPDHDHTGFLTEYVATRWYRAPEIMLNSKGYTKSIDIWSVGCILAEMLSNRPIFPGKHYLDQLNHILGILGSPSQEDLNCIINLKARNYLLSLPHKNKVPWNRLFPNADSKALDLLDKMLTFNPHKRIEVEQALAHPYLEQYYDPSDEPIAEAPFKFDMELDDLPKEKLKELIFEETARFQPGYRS
Chain of Tyrosine-protein kinase ABL1 (Homo sapiens) (P00519 whole entry): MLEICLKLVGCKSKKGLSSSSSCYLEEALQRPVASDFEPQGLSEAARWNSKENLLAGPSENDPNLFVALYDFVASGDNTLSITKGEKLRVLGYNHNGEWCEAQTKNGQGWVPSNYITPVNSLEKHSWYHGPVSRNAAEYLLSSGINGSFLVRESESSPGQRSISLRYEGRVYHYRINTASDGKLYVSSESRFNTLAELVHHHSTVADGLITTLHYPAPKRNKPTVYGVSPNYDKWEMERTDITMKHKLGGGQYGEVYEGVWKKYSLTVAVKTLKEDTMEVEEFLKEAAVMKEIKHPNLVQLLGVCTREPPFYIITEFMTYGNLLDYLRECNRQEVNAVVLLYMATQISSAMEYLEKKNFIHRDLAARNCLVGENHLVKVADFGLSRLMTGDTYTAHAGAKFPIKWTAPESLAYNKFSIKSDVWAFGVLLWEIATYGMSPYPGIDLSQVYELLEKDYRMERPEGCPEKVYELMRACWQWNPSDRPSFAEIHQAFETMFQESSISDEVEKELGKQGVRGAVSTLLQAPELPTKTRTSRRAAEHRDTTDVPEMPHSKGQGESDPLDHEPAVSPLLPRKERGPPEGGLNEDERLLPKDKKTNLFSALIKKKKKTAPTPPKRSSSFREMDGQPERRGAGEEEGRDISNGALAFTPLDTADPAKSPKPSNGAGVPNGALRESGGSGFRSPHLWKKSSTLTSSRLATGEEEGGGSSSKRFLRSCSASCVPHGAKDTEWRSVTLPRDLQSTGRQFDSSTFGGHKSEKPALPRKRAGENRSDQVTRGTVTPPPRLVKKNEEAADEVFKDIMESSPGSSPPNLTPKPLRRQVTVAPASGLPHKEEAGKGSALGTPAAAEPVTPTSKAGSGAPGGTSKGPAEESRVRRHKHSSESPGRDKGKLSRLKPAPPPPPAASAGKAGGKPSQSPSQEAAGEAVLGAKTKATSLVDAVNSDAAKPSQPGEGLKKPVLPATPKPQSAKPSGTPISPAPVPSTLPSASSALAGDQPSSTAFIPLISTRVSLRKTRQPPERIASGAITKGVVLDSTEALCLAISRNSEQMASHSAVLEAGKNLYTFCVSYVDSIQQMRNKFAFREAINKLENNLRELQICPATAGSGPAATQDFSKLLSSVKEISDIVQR
Chain of Glycogen synthase kinase-3 beta (Homo sapiens) (P49841 whole entry, looked up): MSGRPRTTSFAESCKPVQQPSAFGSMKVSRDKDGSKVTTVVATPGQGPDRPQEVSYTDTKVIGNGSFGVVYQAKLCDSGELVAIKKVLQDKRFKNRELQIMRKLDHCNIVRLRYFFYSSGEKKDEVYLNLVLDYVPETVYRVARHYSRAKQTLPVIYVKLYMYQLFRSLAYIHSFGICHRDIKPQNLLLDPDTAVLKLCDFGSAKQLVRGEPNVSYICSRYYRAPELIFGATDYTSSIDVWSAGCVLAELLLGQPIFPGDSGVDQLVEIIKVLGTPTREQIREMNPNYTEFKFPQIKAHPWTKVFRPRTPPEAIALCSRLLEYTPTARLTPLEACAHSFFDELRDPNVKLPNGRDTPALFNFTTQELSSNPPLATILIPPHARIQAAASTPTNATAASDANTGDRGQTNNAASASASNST
Chain of Casein kinase I isoform delta (Homo sapiens) (P48730 whole entry, looked up, canonical isoform): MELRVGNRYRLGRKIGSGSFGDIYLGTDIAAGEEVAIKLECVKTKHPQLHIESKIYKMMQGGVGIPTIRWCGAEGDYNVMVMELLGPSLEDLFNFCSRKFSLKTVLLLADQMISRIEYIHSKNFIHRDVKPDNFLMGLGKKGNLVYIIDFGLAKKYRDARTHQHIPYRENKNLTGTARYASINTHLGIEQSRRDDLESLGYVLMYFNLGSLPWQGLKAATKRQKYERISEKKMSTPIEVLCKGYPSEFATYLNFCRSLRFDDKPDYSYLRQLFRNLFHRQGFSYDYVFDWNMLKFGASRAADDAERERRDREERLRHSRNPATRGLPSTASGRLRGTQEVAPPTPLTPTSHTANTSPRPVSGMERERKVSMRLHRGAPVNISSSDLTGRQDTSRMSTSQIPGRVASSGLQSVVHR

CS(=O)(=O)n1cc2c(n1)CN([C@H]1CO[C@H](c3cc(F)ccc3F)[C@@H](N)C1)C2
ΔTm [1]: 0.01 °C
ΔTm [2]: 1.23 °C
ΔTm [3]: 0.1 °C
ΔTm [4]: -0.33 °C
ΔTm [5]: -0.84 °C
ΔTm [6]: 0.32 °C
ΔTm [7]: -2.29 °C
ΔTm [8]: -0.65 °C

CC(C)(Sc1ccncc1-c1ccc(C#N)c2ccccc12)C(=O)O
ΔTm [1]: -0.01 °C
ΔTm [2]: -0.37 °C
ΔTm [3]: -0.1 °C
ΔTm [4]: -0.19 °C
ΔTm [5]: -0.7 °C
ΔTm [6]: 0.17 °C
ΔTm [7]: -1.93 °C
ΔTm [8]: -0.49 °C

CCCCCCCCCCCCC/C=C/[C@@H](O)[C@H](CO)NC(=O)CCl
ΔTm [1]: 0.07 °C
ΔTm [2]: -0.55 °C
ΔTm [3]: -0.22 °C
ΔTm [4]: 2.15 °C
ΔTm [5]: -0.08 °C
ΔTm [6]: 1.33 °C
ΔTm [7]: 0.17 °C
ΔTm [8]: -0.39 °C

NC(=O)[C@H]1CCCCc2c1[nH]c1ccc(Cl)cc21
ΔTm [1]: 1.15 °C
ΔTm [2]: -1.22 °C
ΔTm [3]: 0.22 °C
ΔTm [4]: 0.38 °C
ΔTm [5]: 0.6 °C
ΔTm [6]: -0.5 °C
ΔTm [7]: 1.7 °C
ΔTm [8]: 0.16 °C

OC1CN=C2c3ccn([C@@H]4O[C@H]([C@H](O)c5ccc(Cl)cc5)[C@@H](O)[C@H]4O)c3N=CN21 (stereo not given in full)
ΔTm [1]: 0.73 °C
ΔTm [2]: -1.38 °C
ΔTm [3]: 0.66 °C
ΔTm [4]: 0.22 °C
ΔTm [5]: -0.73 °C
ΔTm [6]: 0.16 °C
ΔTm [7]: -0.39 °C
ΔTm [8]: -1.14 °C

CC(=O)N1CCN([C@H]2CCC[C@@H](NC(=O)c3cc4c(F)ccc(C)c4[nH]3)C2)CC1
ΔTm [1]: 0.05 °C
ΔTm [2]: -1.42 °C
ΔTm [3]: 0.08 °C
ΔTm [4]: 0.26 °C
ΔTm [5]: -1.37 °C
ΔTm [6]: 0.01 °C
ΔTm [7]: -0.09 °C
ΔTm [8]: -1.38 °C

Cc1cc(-c2ccc3nc(C4CCOCC4)n(CCOC(F)(F)F)c3c2)cn(C)c1=O
ΔTm [1]: 0.26 °C
ΔTm [2]: 10.3 °C
ΔTm [3]: 0.15 °C
ΔTm [4]: 0.13 °C
ΔTm [5]: -0.07 °C
ΔTm [6]: -0.47 °C
ΔTm [7]: -0.36 °C
ΔTm [8]: -0.3 °C

CC(=O)C(=Cc1cc(O)c(O)c([N+](=O)[O-])c1)C(C)=O
ΔTm [1]: 0.06 °C
ΔTm [2]: 0.74 °C
ΔTm [3]: 0.04 °C
ΔTm [4]: -0.82 °C
ΔTm [5]: -0.72 °C
ΔTm [6]: 0.27 °C
ΔTm [7]: 0.07 °C
ΔTm [8]: 0.21 °C

CN(C)Cc1ccc(S(=O)(=O)n2ccc(/C=C/C(=O)NO)c2)cc1
ΔTm [1]: 0.75 °C
ΔTm [2]: -1.99 °C
ΔTm [3]: 0.61 °C
ΔTm [4]: 0.25 °C
ΔTm [5]: -0.79 °C
ΔTm [6]: -0.07 °C
ΔTm [7]: -0.28 °C
ΔTm [8]: -1.27 °C

CCn1nc(C2CC2)cc1Nc1nc(C(=O)NC)nc2[nH]c3cc(-c4c(C)noc4C)c(OC)cc3c12
ΔTm [1]: 0.56 °C
ΔTm [2]: 8.71 °C
ΔTm [3]: -0.11 °C
ΔTm [4]: -0.18 °C
ΔTm [5]: -1.43 °C
ΔTm [6]: 0.23 °C
ΔTm [7]: -2.42 °C
ΔTm [8]: 0 °C

CN(C(=O)CCCOc1ccc2[nH]c(=O)ccc2c1)C1CCCCC1
ΔTm [1]: 0.63 °C
ΔTm [2]: -1.68 °C
ΔTm [3]: 0.09 °C
ΔTm [4]: -0.15 °C
ΔTm [5]: 0.07 °C
ΔTm [6]: 0.58 °C
ΔTm [7]: -2.27 °C
ΔTm [8]: -2.36 °C

N#Cc1cccnc1N1CCN(C(=O)c2cccc(Cc3n[nH]c(=O)c4ccccc34)c2)CC1
ΔTm [1]: 0.57 °C
ΔTm [2]: -2.92 °C
ΔTm [3]: 0.15 °C
ΔTm [4]: 0.14 °C
ΔTm [5]: -0.23 °C
ΔTm [6]: 0.24 °C
ΔTm [7]: -2.06 °C
ΔTm [8]: -0.96 °C

CC1(C)Cn2nc(-c3ccc(F)cn3)c(-c3ccnc4[nH]ncc34)c2CO1
ΔTm [1]: 2.43 °C
ΔTm [2]: -1.54 °C
ΔTm [3]: 0.09 °C
ΔTm [4]: 9.16 °C
ΔTm [5]: -1.21 °C
ΔTm [6]: -0.48 °C
ΔTm [7]: -0.55 °C
ΔTm [8]: -1.54 °C

CC(=O)N[C@@H](CC(C)C)C(=O)N[C@@H](CCC(=O)O)C(=O)N[C@@H](Cc1cnc[nH]1)C(=O)N[C@@H](CC(=O)O)C(=O)CCl (Ac-LEHD-CH2Cl)
ΔTm [1]: 0.46 °C
ΔTm [2]: -2.67 °C
ΔTm [3]: -0.58 °C
ΔTm [4]: 0.2 °C
ΔTm [5]: 0.91 °C
ΔTm [6]: 0.29 °C
ΔTm [7]: -1.15 °C
ΔTm [8]: -1.2 °C

COC(=O)CC[C@H](NC(=O)[C@H](C)NC(=O)OCc1ccccc1)C(=O)N[C@H](C(=O)N[C@@H](CC(=O)OC)C(=O)CF)C(C)C (Cbz-AE(OMe)VD(OMe)-CH2F)
ΔTm [1]: 0.32 °C
ΔTm [2]: -1.14 °C
ΔTm [3]: -0.09 °C
ΔTm [4]: -0.04 °C
ΔTm [5]: -0.78 °C
ΔTm [6]: -0.86 °C
ΔTm [7]: -1.1 °C
ΔTm [8]: -1.06 °C

CC(C)Cn1c(=O)n(C)c(=O)c2c(C(=O)N3CC[C@@H](O)C3)c(Cc3ccnc4ccccc34)sc21
ΔTm [1]: -0.39 °C
ΔTm [2]: 2.2 °C
ΔTm [3]: 0.16 °C
ΔTm [4]: 0.09 °C
ΔTm [5]: -1.09 °C
ΔTm [6]: 0.11 °C
ΔTm [7]: -0.87 °C
ΔTm [8]: 2.02 °C

CN1CC(=O)N2[C@H](c3ccc4c(c3)OCO4)c3[nH]c4ccccc4c3C[C@@H]2C1=O
ΔTm [1]: 0.48 °C
ΔTm [2]: -3.03 °C
ΔTm [3]: -0.06 °C
ΔTm [4]: 0.06 °C
ΔTm [5]: -0.13 °C
ΔTm [6]: 0.16 °C
ΔTm [7]: -2.46 °C
ΔTm [8]: -0.6 °C

COC(=O)CC[C@H](NC(=O)[C@H](Cc1c[nH]c2ccccc12)NC(=O)OCc1ccccc1)C(=O)N[C@@H](Cc1cnc[nH]1)C(=O)N[C@@H](CC(=O)OC)C(=O)CF (Cbz-WE(OMe)HD(OMe)-CH2F)
ΔTm [1]: 0.62 °C
ΔTm [2]: -1.63 °C
ΔTm [3]: 0.18 °C
ΔTm [4]: 0.21 °C
ΔTm [5]: -0.68 °C
ΔTm [6]: -0.1 °C
ΔTm [7]: -0.45 °C
ΔTm [8]: -0.87 °C

O=C(N(CCc1ccccc1)C1CCCCC1)n1ncc(-c2ccc(OC(F)(F)F)cc2)n1
ΔTm [1]: -0.68 °C
ΔTm [2]: -2.75 °C
ΔTm [3]: 0.18 °C
ΔTm [4]: 0.03 °C
ΔTm [5]: -3.35 °C
ΔTm [6]: 0.11 °C
ΔTm [7]: -1.75 °C
ΔTm [8]: 0.14 °C

CCCOC(=O)N1CCN(C(=O)c2ccc3c(Cl)cc(-c4ccc(C5(N)CC5)cc4)nc3c2)C[C@H]1C
ΔTm [1]: 0.57 °C
ΔTm [2]: -1.83 °C
ΔTm [3]: 0.05 °C
ΔTm [4]: 0.03 °C
ΔTm [5]: -1.68 °C
ΔTm [6]: -7.2 °C
ΔTm [7]: 0.93 °C
ΔTm [8]: -3.45 °C
